# Test results from PubChem BioAssay (NCI).
# The panel holds about 79,000 compounds, 15% with a hit somewhere; the sample as a whole holds those more often. Unmarked numbers belong to inactive results. Calls of active or inactive are those of the source. Cut-off read from the data, not from the text of the source: active = growth inhibition above about 70%; inactive = the rest.
# Test: NCI Yeast Anticancer Drug Screen. Data for the mlh1 rad18 strain (AID 175)
# Settings: S. cerevisiae mlh1 rad18 strain growth inhibition, active compounds read high; at 50.0 µM unless noted
# Procedure, shortened: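 Inhibition values reflect reduced growth of mutant yeast versus vehicle-treated controls following compound exposure; the mutations affect DNA damage repair.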
row,Compound,growth inhibition
1,COc1ccc2c(c1)c(COC(C)=O)c(C)c[n+]2[O-],52.9%
2,C=C(C)C1CCC2(C)CCC(=O)C(C)=C2C1 (centres undefined),-4.15%
3,CCOC(=O)C(CC/C=C\c1ccccc1)N1CCC[C@H]1C(=O)OC (some centres undefined),-13.3%
4,Cc1[nH]c2c(ccc3c2ccc2c(=O)c(C)c(C)[nH]c23)c(=O)c1C,2.3%
5,O/C(=C/c1ncnc2ccccc12)c1cccc(Cl)c1,15%
6,CC(=O)OC1CCC2(C)C(CCC3C2C(=O)C(OC(C)=O)C2(C)C3CC3OC4(CCC(C)CO4)C(C)C32)C1 (centres undefined),-6.9%
7,O=[N+]([O-])c1ccc[nH]1,2%
8,Oc1cc2c(cc1C(Nc1ncccn1)c1ccc3c(c1)OCO3)OCO2 (centres undefined),15.3%
9,CC(=O)OCC(O)CS(=O)c1ccc(C)cc1 (centres undefined),4.2%
10,CCCCCOC(=O)C#CC(=O)OCCCCC,99.7% (active)
11,CCN(CC)C(=O)Oc1cccc(NC(=O)OC)c1,33.4%
12,Clc1nn2cnnc2c2ncccc12,16.4%
13,CC[N+](CC)(CC)CCOc1nc(OCC[N+](CC)(CC)CC)nc(OCC[N+](CC)(CC)CC)n1,35%
14,CCOC(=O)C(=CNc1ccc(OC)cc1[N+](=O)[O-])C(=O)OCC,15.1%
15,CC1Nc2ccccc2C1C (centres undefined),-12.5%
16,CCOc1ccc2c(c1)S(=O)(=O)OC2=O,2.35%
17,COc1cc2c(cc1OC)C1C(C)c3ccc(OC)c(OC)c3CN1CC2 (centres undefined),-8.6%
18,Cc1ccc(S(=O)(=O)N2CCC(CCl)N(S(=O)(=O)c3ccc(C)cc3)CC2CCl)cc1 (centres undefined),7.8%
19,CCCCCC1CC(C(C)=O)CN1c1ccc(F)cc1 (centres undefined),-2%
20,O=C1OCc2ccccc21,3.15%

row,Compound,growth inhibition
1,O=C(Cc1ccccc1)c1ccccc1C(=O)NCc1ccncc1,-0.6%
2,Cc1ccc(N(C)S(=O)(=O)c2ccccc2)cc1,4.55%
3,CN(/N=C/c1cccs1)c1ccc(Cl)cc1[N+](=O)[O-],-1%
4,COCc1ccc2c(c1)C(O)NC(=O)O2 (centres undefined),16.1%
5,Cc1nc(N(C)C)oc(=O)c1CCc1ccccc1,8.9%
6,CN(C)c1cccc2c(S(=O)(=O)NCCCNCCN)cccc12,-6.6%
7,COc1cc(N=Nc2c(N)nc(N)[nH]c2=O)c(OC)cc1Cl,3%
8,CC(C)(CO)CNC(=O)C(C)(C)CO,-4.4%
9,CCOC(=O)c1ccc(O)c(NC(C)=O)c1,-7.15%
10,CCCn1c(C)nc2c([N+](=O)[O-])cc(C)cc21,-4.8%
11,CCC(C)(C)NC(N)=O,23.7%
12,COc1cc(C(=O)N(C)C)cc(OC)c1OC,5.5%
13,C=C(COc1ccc(OC)cc1)C(C)(C)C,-19.5%
14,CCN(CC(COc1ccc2c(c1)[n+]([O-])nc(N)[n+]2[O-])OC(C)=O)C(C)=O (centres undefined),41.3%
15,CC1(C)CC[C@]2(C(=O)O)CC[C@]3(C)C(=CC[C@@H]4[C@@]5(C)CC[C@H](OC6OC(CO)C(O)C(O)C6O)C(C)(C)[C@@H]5CC[C@]43C)[C@@H]2C1 (some centres undefined),54.4%
16,CCc1ccccc1NC(=O)C(=O)CC(=O)c1sc(Nc2ccccc2Cl)nc1C,15.1%
17,Cn1c(-c2csc(-c3ccc(Cl)cc3)n2)n[nH]c1=S,-36.1%
18,O=c1oc2ccccc2c(O)c1Cc1ccccc1Cc1c(O)c2ccccc2oc1=O,65%
19,Cc1ccc(Nc2cc(C(=O)O)c(Nc3ccc(C)cc3)cc2C(=O)O)cc1,6.9%
